# A selection: hits, their analogues and other compounds. The true share with any hit is near 3.2%.
# TWEAK-Fn14 inh = inhibitors of TWEAK-Fn14 interaction signaling. inhibition, % at 10 µM. TWEAK-stimulated Fn14 reporter cells, luciferase luminescence, 8 h. 360,000 compounds, 2% hits; in the data active means inhibition above about 50%
# TROY signal inh = inhibitors of TROY-dependent NF-kB signaling; Q293 LMP1-TROYcd NF-kB luciferase reporter, 4 h; inhibition, % at 10 µM; 360,000 compounds, 0.98% hits; AID 1347056;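 active means compounds whose plate-normalised and pattern-corrected inhibition of the luciferase reporter signal at the single screening dose is 50% or more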
# EWS-Fli inh = EWS/Fli transcriptional activity inhibition; A673 NR0B1-luciferase reporter, viability-normalised; inhibition, % at 12.6 µM; 350,000 compounds, 0.67% hits; AID 651661;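 active means mean inhibition of at least 50% after viability correction, with every replicate also passing that limit; inconclusive means mean reaches 50% but only one of two replicates passes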;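 further: firefly luciferase signal divided by Alamar Blue viability fluorescence both relative to DMSO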
# PAX8 reporter = lowers PAX8-driven luciferase in RMG-I cells. RMG-I TPO-luciferase reporter, SteadyGlo, 24 h. inhibition, % at 12.6 µM. 360,000 compounds, 1.2% hits;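 active means mean replicate inhibition at least 60% with every replicate also reaching 60%; inconclusive means only one of the two criteria is met; inactive means mean below 60% and not all replicates reaching 60%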;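 further: luciferase light reporting Pax8 driven TPO promoter activity; plate controls were median of neutral control wells for no effect and mitoxantrone controls for full effect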
# EBV LMP1 NFkB = reduces LMP1-driven NF-kappaB luciferase signal. LMP1-induced NF-kappaB luciferase reporter cells, luminescence. inhibition, % at 12.5 µM. 350,000 compounds, 0.69% hits. AID 504558; in the data active means inhibition above about 41%; inconclusive means no clear call, values can overlap the other calls;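 further: 0% = neutral control wells and 100% = reference inhibitor control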
# LGR2 inh = blocks bursicon-induced cAMP signaling via Drosophila LGR2 | HEK293 LGR2, CRE-luciferase, bursicon-stimulated, 4 h | inhibition, % at 9.99 µM | 380,000 compounds, 0.35% hits | AID 720647;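 active means drop in luminescence signal, shown as inhibition above about 50% in the replicate tests, limit read from the data, passing the limit was not always enough; inconclusive means probably only some replicates passing the limit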;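 further: agonist challenge used bursicon conditioned medium at about half maximal strength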
# DNA binding = DNA binding small molecules | shares compounds with EWS-Fli inh | AID 720586 | 640 compounds, 2% hits | AC35, µM (titrated, usually from 68 µM), without a hit: at the top dose activity change, negative = DNA binding | salmon sperm DNA acridine orange fluorescence polarization;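 active means fitted curve reaches a 35% signal fall AC35 below twice the sample's top valid tested dose, actives reach about 48 µM in these data; inactive means the rest, including activity in the rising direction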;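 further: lower polarization ratio signals compound binding to DNA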
# * marks the source's active call; other numbers are inactive results; ? = inconclusive; . = no result shown; ! = not active in a repeat.
SMILES,TWEAK-Fn14 inh,TROY signal inh,EWS-Fli inh,PAX8 reporter,EBV LMP1 NFkB,LGR2 inh,DNA binding
C[C@@H]1CN([C@@H](C)CO)S(=O)(=O)c2ccc(C#Cc3ccncc3)cc2O[C@H]1CN(C)C(=O)C1CCOCC1,.,.,70*,24,.,-6,1%
O=[N+]([O-])c1ccc(-c2cnc(SCc3ccccc3Cl)[nH]2)cc1,-34,-19,.,.,-14,.,.
Cc1csc(NC(=O)CCc2c(C)nc3cc(-c4ccc(Cl)cc4)nn3c2C)n1,62*,30,56*,11,27,-74,-8%
C[C@@H]1CN([C@H](C)CO)C(=O)c2cc(C3=CCCCC3)cnc2O[C@@H]1CN(C)S(C)(=O)=O,.,.,7,.,.,-6,.
CCCC[C@@H]1Cc2[nH][nH]c(=O)c2[C@H](c2ccc3ccccc3c2)O1,17,-11,52*,-3,.,-7,3%
COC(=O)C[C@H]1C=C[C@@H](NC(=O)Nc2ccc(C(F)(F)F)cc2)[C@H](CO)O1,.,.,67*,-13,.,9,-3%
Nc1ccc(-c2cc3ccccc3c(=O)o2)cc1,50,-3,64*,-14,37,-13,-24%
Nc1ccc2c(c1)OC1(CCCC1)O2,90*,68*,68*,31,59*,15,-5%
CO[C@@H]1CN(C)C(=O)c2cc(NS(=O)(=O)Cc3ccccc3)ccc2OC[C@H](C)NC[C@@H]1C,.,.,0,-14,.,1,.
COC(=O)C1=C(C)N(Cc2cccc(C(F)(F)F)c2)C(=NCc2ccc(OC)cc2)NC1c1cccc(F)c1 (configuration not stated),.,.,50*,99*,.,16,0%
CC(=O)Nc1ccc(OCC(=O)N(CC(C)C)C2CCS(=O)(=O)C2)cc1 (configuration not stated),14,-3,68*,28,0,.,0%
CO[C@@H]1CN(C)C(=O)c2cc(NC(C)=O)ccc2OC[C@@H](C)N(CC2CC2)C[C@H]1C,.,.,-11,-2,.,-3,.
COCC(=O)N1CCC2(CC1)CN(C(=O)c1ccccn1)[C@H](CO)c1c2c2ccc(OC)cc2n1C,.,.,7,.,.,10,.
O=C(NCCCN1CCCC1)Nc1ccc(F)cc1,-32,-6,3,5,4,0,.
CCc1nc(N)nc(N)c1-c1ccc(Cl)cc1,1,-3,64*,22,-3,-13,6%
COc1ccc(N2CCN(C(=O)CSc3nnc4n3C(C)(C)Cc3ccccc3-4)CC2)cc1,10,2,.,33,10,.,.
CN(C)c1ccc(-c2ccnc3c2CC(C)(C(=O)NCc2cccs2)O3)cc1 (configuration not stated),17,12,47,13,.,-4,.
Cc1ccc(/C=C/C(=O)N2CCN(S(=O)(=O)c3c(C)c(C)cc(C)c3C)CC2)o1,17,11,85*,15,3,7,0%
COc1cc(C#Cc2c(-c3cncn3C)n(C)c3ccc(-c4ccc(OC)nc4)cc23)cc(OC)c1,-5,3,17,14,-15,.,.
O=C(NCc1ccco1)c1cccc2ccccc12,-1,-11,.,.,3,.,.
COc1ccc(CN(C)C[C@H]2Oc3c(NS(=O)(=O)c4ccc(OC)cc4)cccc3C(=O)N([C@H](C)CO)C[C@H]2C)cc1,.,.,-6,.,.,-4,.
Cc1ccc2oc(/N=C(\N)NC(=O)C(C)(C)C)nc2c1,104*,92*,85*,29,66*,100*,-6%
COC(=O)c1sccc1N/N=C/c1ccc(OC)c(OC)c1OC,-54,-57,-105,-163,-9,-27,.
O=C(CCCN1C(=O)/C(=C/c2ccccc2Cl)SC1=S)NNC(=O)c1ccc(Cl)cc1,53*,66*,74*,25,21,6,5%
CCOc1ccc(C(=O)Nc2ccc(NC(=O)c3ccccc3)cc2)cc1Br,-15,-8,10,-21,0,7,.
SMILES,TWEAK-Fn14 inh,TROY signal inh,EWS-Fli inh,PAX8 reporter,EBV LMP1 NFkB,LGR2 inh,DNA binding
COCCOC(=O)N1C(=O)[C@@]2(c3cc(C#CC4=CCCCC4)ccc31)[C@H](c1ccccc1OCCO)N1[C@H](c3ccccc3)[C@H](c3ccccc3)OC(=O)[C@H]1[C@@H]2C(=O)NC[C@H](O)c1ccccc1,.,.,5,51,.,.,.
O=C(/C=C/c1ccccc1)c1ccc2c(c1)OCO2,-11,-21,-41,-66,-16,-70,.
CCCn1c(C)cc(C(=O)CN2C(=O)c3ccccc3S2(=O)=O)c1C,8,23,82*,96*,82*,56*,-2%
CC(C)NC(=O)N(C)C[C@H]1OCCCC[C@H](C)Oc2ccc(NC(=O)C3CCCCC3)cc2C(=O)N([C@@H](C)CO)C[C@@H]1C,.,.,.,4,.,11,.
O=C(Nc1ccccc1F)N1CC(=O)N2[C@H](CO)[C@@H](c3ccc(-c4cccnc4)cc3)[C@H]2C1,.,.,7,.,.,9,.
COc1cccc(S(=O)(=O)N(C)C[C@H]2OCc3cnnn3CCCC(=O)N([C@@H](C)CO)C[C@H]2C)c1,3,-9,60*!,-17,5,13,-12%
CN(C(=O)COC(=O)c1cc(-c2ccccc2Cl)nc2ccccc12)C1CCS(=O)(=O)C1 (configuration not stated),-15,1,85*,28,-1,7,-2%
COc1ccc(/C=N/Nc2ccc(C(=O)O)cc2)cc1Br,93*,66*,69*,44,36,80*,-7%
O=C1CCCC2=C1C(c1ccc(Br)cc1)c1c([nH]c(=S)[nH]c1=O)N2 (configuration not stated),7,-9,.,14,1,.,.
C[C@H](CO)N1C[C@H](C)[C@H](CN(C)Cc2ccc(C(=O)Nc3ccccc3N)cc2)Oc2c(cccc2N(C)C)C1=O,.,.,54*,9,.,-7,4%
Cc1nn(Cc2ccccc2Cl)c2sc(C(=O)Nc3ccccc3N3CCOCC3)cc12,61*,13,50*,43,4,1,-12%
O=C(CNC(=O)Cc1ccccc1)N=Nc1c(O)n(Cc2ccc3c(c2)OCO3)c2ccccc12,0,2,66*,4,6,-14,-7%
Cc1[nH]c(=S)sc1Cc1ccc(Cl)c(Cl)c1,.,.,79*,1,.,-5,-4%
CN(C)c1ccc(-c2ccnc3c2CC(C)(C(=O)NCc2ccco2)O3)cc1 (configuration not stated),30,17,64*,-11,.,-5,3%
Cc1ccc(S(=O)(=O)N(C)C[C@H]2Oc3c(cccc3N(C)C)C(=O)N([C@@H](C)CO)C[C@@H]2C)cc1,.,.,53*,-9,.,59*,-11%
COC(=O)c1cccc(NC(=O)NC(=O)c2ccc(Cl)cc2)c1,-12,-31,87*,-21,25,-6,-7%
COCC(=O)Nc1ccc2c(c1)[C@@H]1C[C@@H](CC(=O)NCc3ccc(-c4ccccc4)cc3)O[C@@H](CO)[C@@H]1O2,.,.,60*,42,.,1,6%
CC(C)(C)[S@](=O)N1Cc2cc(C(=O)NCC(F)(F)F)nc(-c3cccc(-c4cccc(F)c4)c3)c2[C@@H]1CCO,.,.,55*,48,.,13,-2%
C[C@@H]1CCCCO[C@H](CN(C)C(=O)Nc2ccc(C(F)(F)F)cc2)[C@@H](C)CN([C@H](C)CO)C(=O)c2cc(NS(=O)(=O)c3ccc(F)cc3)ccc2O1,.,.,-1,-4,.,10,.
C[C@@H]1CN([C@@H](C)CO)C(=O)c2cc(C3=CCCC3)cnc2O[C@@H]1CN(C)C(=O)c1cccnc1,.,.,-1,-7,.,-12,.
CN(C)C(=O)C[C@H]1CC[C@@H]2[C@@H](COc3ccc(NS(=O)(=O)c4cccc(F)c4)cc3C(=O)N2C)O1,.,.,4,-18,.,-6,.

# Screens deposited in PubChem by several laboratories.
